# Where “and” joins values, the source holds several entries; their conditions need not be identical. Equal entries are not always repeated. Calls of active or inactive are those of the source. How the source made its calls: active means hit-call score of the fitted dose curve at least 0.9, where 1 is the maximum; inactive means score below 0.9.
# Read-out: Fatty Acid-Binding Protein 1 (FABP1), FABP1 (gene 2168)
# Assay: LTEA_HepaRG_FABP1: Life Technologies and Expression Analysis (LTEA) Assay for Fatty Acid-Binding Protein 1 (FABP1) using HepaRG (AID 2283494)
# Details: mRNA level, 48 h; actives raise or lower the signal
# Experimental: LTEA_HepaRG is a cell based, multiplexed-readout assay that uses HepaRG, a human liver cell line, with measurements taken at 48 hours after chemical dosing on a 96-well plate.LTEA_HepaRG_FABP1 is one of 102 assay component(s) measured in the LTEA HepaRG cell culture assay. It is a marker of Steatosis.Data from the assay component LTEA_HepaRG_FABP1 was analyzed into 1 endpoint. This assay endpoint, LTEA_HepaRG_FABP1, was analyzed with bidirectional fitting relative to DMSO as the negative control and baseline of activity. Using a type of inducible reporter, measures of mRNA induction for gain or loss-of-signal activity can be used to understand regulation of transcription factor activity. To generalize the intended target to other relatable targets, this assay endpoint is annotated to the transporter intended target family, where the subfamily is fatty acid carrier protein.
# A total of 1060 chemcials from the ToxCast library were tested in eight-point concentration-response experiments. Cell culture and cytotoxicity assays were conducted at Thermo Fisher Scientific's Custom Services facility (Madison, WI). A single lot of human HepaRG cells (Thermo Fisher Scientific, Frederick, MD) was used for the cell culture experiments. 96-well format collagen type I coated plates of human HepaRG cells were prepared using established methods. Briefly, cryopreserved HepaRG cells were thawed, plated at a density of approximately 100,000 cells/well in HepaRG Thaw, Plate, and General Purpose media (HPRG770, Thermo Fisher Scientific), and incubated for 48 hours. 0.5% DMSO was selected as vehicle control to balance the requisite need of DMSO in HepaRG cultures to maintain differentiation (for example, baseline metabolism, proportions of hepatocytes vs. cholangiocytes), while enabling further hepatic receptor pathway activation (for example, PXR and CAR) in response to chemical exposure. 48 hours after plating, the culture medium was replaced with HepaRG Serum-Free Incudtion Media. Cells were exposed to each test chemical in duplicate and maintained in CO2 incubators for another 48 hours. Chemical plates were thawed to room temperature and 200x concentrations of treatment groups were prepared. 8-point conentration-reponse curves were made with the highest exposure at 100 uM, followed by half-log dilutions, all in 0.5% DMSO. Each test plate contained variouse controls, induction positive controls (1mM phenobarbital), cytotoxicity positive controls ([…] aflatoxin B1), vehicle controls (0.5% DMSO), and total lysis controls (0.5% DMSO). Cell morphology images were taken using an Essen IncuCyte FLR automated microscope, with six 96-well plates imaged in about 24 minutes. Images were captured and exported and JPEG files. Spent culture media was transfered to black-well plates for the LDH assay, and remaining media was sorted at -80 C for later use. Cells were treated with RLT buffer and frozen until shipped for gene expression analysis. Total RNA was isolated from the cell suspension in 75 uL of Buffer RLT (Qiagen, Germantown, MD 20874) by Quintiles/Expression Analysis (Durham, NC) using a custom isolation procedure. Total RNA from each plate well was transferred to a preamplification plate. Fluidigm's 96.96 Dynamic ArrayTM (Fluidigm, Amsterdam, the Netherlands) technology was used for gene expression analyses by quantitative reverse transcription polymerase chain reaction (qRT-PCR, performed by Quintiles/Expression Analysis, Durham, NC)89. Standard TaqManTM Assays (Applied Biosystems/ThermoFisher Scientific, Foster City, CA) were used to assess the expression of 93 genes selected based on their selectivity and sensitivity to important hepatic receptors known to be modulated by environmental chemicals; importance in human hepatocyte functionality; and hepatotoxicity. […]
SMILES,AC50,outcome
O=C1C2(Cl)C3(Cl)C4(Cl)C(Cl)(Cl)C5(Cl)C3(Cl)C1(Cl)C5(Cl)C24Cl (stereo unspecified),93.5 µM (active),–
CCN1CCC2(CC1)COc1cc3c(cc12)N(C(=O)c1ccc(-c2ccc(-c4nnc(C)o4)cc2C)cc1)CC3,21.9 µM (active),–
Oc1cccc2cccnc12,–,inactive
CC(C)(OO)c1ccccc1,–,inactive
C[C@@H]1C[C@@H]([C@H](O)CC2CC(=O)NC(=O)C2)C(=O)[C@@H](C)C1,13.2 µM (active),–
O=c1[nH]c(=O)[nH]c(=O)[nH]1,–,inactive
CCOP(=S)(OCC)Oc1nc(Cl)c(Cl)cc1Cl,50 µM (active),–
O=C(O)C(Cl)(Cl)Cl,–,inactive
C[C@]12CCC(=O)C[C@@H]1CC[C@@H]1[C@@H]2CC[C@]2(C)[C@@H](O)CC[C@@H]12,–,inactive
CCC(C)(C)c1ccc(O)c(C(C)(C)CC)c1,–,inactive
C=C(C)C(=O)[O][Sn]([CH2]CCC)([CH2]CCC)[CH2]CCC,–,inactive
CCCCCCCCc1ccc(O)cc1,71.8 µM (active),–
O=C(O)C(F)(F)C(F)(F)C(F)(F)C(F)(F)C(F)(F)C(F)(F)C(F)(F)C(F)(F)C(F)(F)C(F)(F)F,–,inactive
CC(C)(C)c1cc(O)ccc1O,–,inactive
C=CC(=O)OCCCCCC(C)C,–,inactive
ClC1(Cl)C2(Cl)C3(Cl)C4(Cl)C(Cl)(Cl)C5(Cl)C3(Cl)C1(Cl)C5(Cl)C24Cl (stereo unspecified),3.49 µM (active),–

SMILES,AC50,outcome
CC12CC1(C)C(=O)N(c1cc(Cl)cc(Cl)c1)C2=O (stereo unspecified),9.46 µM (active),–
ClCC(Cl)CCl,–,inactive
CC(C)(C)CC(C)(C)c1ccc(O)cc1,–,inactive
Cn1sc(Cl)cc1=O,–,inactive
CC(C)(c1ccccc1)c1ccc(O)c(C(C)(C)c2ccccc2)c1,48.7 µM (active),–
Cc1ccccc1N,–,inactive
CCC(=O)C(CC(C)N(C)C)(c1ccccc1)c1ccccc1 (stereo unspecified),–,inactive
CC(=O)[O][Hg][c]1ccccc1,13 µM (active),–
O=[N+]([O-])c1ccc(O)c([N+](=O)[O-])c1,18.7 µM (active),–
CCOP(=S)(OCC)SCSP(=S)(OCC)OCC,12.1 µM (active),–
O=C(Nc1ccc2[nH]ccc2c1)c1cc2cc(F)ccc2n1Cc1cccc(F)c1,23.9 µM (active),–
COc1cc(-c2ccc(N)c(OC)c2)ccc1N,46.3 µM (active) and 32.8 µM (active),–
NC(=O)O,–,inactive
O=C(O)C(F)(F)C(F)(F)C(F)(F)C(F)(F)C(F)(F)C(F)(F)F,22.5 µM (active),–
CN(C)N=O,–,inactive

# Reference: PubChem BioAssay (EPA / NIEHS)
